The nature of assay [1]: anti-His antibody binders, primary screen, artefact control for SMM control protein annotation, biochemical, small-molecule microarray, 635 nm fluorescence (AID 1128).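 Further: score merges feature fluorescence with signal-to-noise for each printed compound spot.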 To be noted: anti-His Alexa647 antibody binding, higher = more signal.
For assay [2], the system named is Human papillomavirus type 1a E7 protein (residues 1-88). As to the kind of experiment: HPV1a E7 small-molecule binders, primary screen, biochemical, small-molecule microarray, residues 1-88, 635 nm (AID 1129). To be noted: small-molecule microarray binding, fluorescence 635 nm; higher = more signal.
In assay [3] the target is Focal adhesion kinase 1 (Homo sapiens) (UniProt Q05397). The assay can be described thus: small-molecule microarray binders of FAK, primary screen, biochemical, 635/667 nm fluorescence, BSA, DTT (AID 1130).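 Further: composite of spot emission at 667 nm and signal to noise over triplicate slides.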 Particulars: PTK2 binding, 635 nm fluorescence, higher = more signal.
In assay [4] the test system is Fibrinogen (Alexa647-labelled). The assay can be described thus: fibrinogen binders on compound microarrays, profiling panel, artefact control for SMM control-protein annotation, biochemical, small-molecule microarray, 635/667 nm fluorescence (AID 1131).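 Further: z-score merges 667 nm fluorescence with per-spot signal-to-noise over triplicate slides.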 Particulars: fibrinogen-A647 binding fluorescence, higher = more signal.
Assay [5] has as its target Follistatin (Homo sapiens) (UniProt P19883). As to the kind of experiment: follistatin binders on small-molecule microarrays, primary screen, biochemical, small-molecule microarray, 635/667 nm fluorescence (AID 1132). Particulars: FST binding, 635 nm fluorescence, higher = more signal.
The target in assay [6] is Fibroblast growth factor 2 (Homo sapiens) (UniProt P09038). The assay can be described thus: FGF2 binders on small-molecule microarrays, primary screen, biochemical, small-molecule microarray, 635/667 nm fluorescence (AID 1133). To be noted: small-molecule microarray binding, FGF2, fluorescence 635/667; higher = more signal.
Assay [7] can be described thus: mitochondrial membrane potential change in A549 cells, profiling panel, cell-based, JC-1 fluorescence, basal, 24 h, 100 nL (AID 1138).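 Further: A549 lung adenocarcinoma cells under basal conditions with no added stimulus; test concentration not given here.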 To be noted: higher = more signal.
In assay [8] the test system is Lefty1. As to the kind of experiment: Lefty1 binders on small-molecule microarrays, primary screen, biochemical, small-molecule microarray, 635/667 nm fluorescence (AID 1139). To be noted: small-molecule microarray binding, fluorescence 635/667; higher = more signal.
Assay [9] concerns wheat germ agglutinin (Triticum aestivum), Alexa647-labelled. As to the kind of experiment: wheat germ agglutinin binders on compound microarrays, profiling panel, artefact control for SMM control-protein annotation, biochemical, small-molecule microarray, 635/667 nm fluorescence (AID 1140).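 Further: score merges 667 nm feature emission with signal to noise over triplicate slides.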 To be noted: WGA-A647 binding, 635 nm fluorescence, higher = more signal.
The target of assay [10] is Luciferin 4-monooxygenase (Photinus pyralis) (UniProt P08659). As to the kind of experiment: firefly luciferase enzyme inhibitors, primary screen, biochemical, luminescence, purified enzyme, 2006 set (AID 1141).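 Further: cell-free assay with purified firefly luciferase at 100 ng per well in PBS; test concentration not given here.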 Particulars: SteadyGlo luminescence, 30 min, higher = more signal, called active from +8 up or from −8 down.
Assay [11] concerns Wnt5a (protein binding on small-molecule microarray). The assay can be described thus: Wnt5a binders on small-molecule microarray, primary screen, biophysical, 635/667 nm fluorescence (AID 1142).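 Further: fluorescence read at 667 nm with signal to noise per printed feature.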 Particulars: 635 nm fluorescence, higher = more signal.
The nature of assay [12]: cell viability in Huh7 cells, primary screen, cytotoxicity control for HCV replication inhibitor project, CellTiter-Glo luminescence, basal, 48 h (AID 1143).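 Further: Huh7 hepatoma cells carrying a hepatitis C replication reporter with no stimulus; test concentration not given here.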 To be noted: Huh7 HCV replicon, higher = more signal, called active from +8 up or from −8 down. Background: In ATP-based viability assays light output follows the ATP content of the culture.
The nature of assay [13]: P. aeruginosa biofilm formation inhibitors, primary screen, PAO1 strain, BacTiter-Glo luminescence, LB-PBS (AID 1144). To be noted: 12 h, higher = more signal.
Assay [14] can be described thus: CREB reporter modulators without forskolin, primary screen, cell-based, PC12, CRE-LacZ reporter, unstimulated (AID 1145). Particulars: no forskolin, luminescence, 4.5 h, higher = more signal, called active from +8 up or from −8 down.
Assay [15] is described as follows: CREB reporter modulators under forskolin, primary screen, cell-based, PC12, CRE-LacZ reporter, forskolin-stimulated (AID 1146).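 Further: PC12 cells with 6xCRE LacZ reporter stimulated by forskolin 10 µM; beta-galactosidase reporter signal reflecting CREB driven transcription.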 Particulars: luminescence, 4.5 h, higher = more signal, called active from +8 up or from −8 down.
For assay [16], the target named is Streptavidin (Streptomyces avidinii) (UniProt P22629). The assay can be described thus: streptavidin binders on small-molecule microarray, primary screen, artefact control for SMM compound annotation, biophysical, 635/667 nm fluorescence (AID 1147).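 Further: signal reflects streptavidin binding to arrayed compounds as a control protein.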 Particulars: streptavidin binding, higher = more signal.
Assay [17] can be described thus: small-molecule binders of probe aInhba, primary screen, biochemical, small-molecule microarray, 635/667 nm fluorescence (AID 1148).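 Further: score merges 667nm spot fluorescence with signal-to-noise for antibody binding to printed compounds.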 To be noted: higher = more signal.
In assay [18] the target is Torsin-1A (Homo sapiens) (UniProt O14656). The assay can be described thus: torsin A binders from cell lysate, primary screen, small-molecule microarray, wild-type, 635/667 nm (AID 1149). To be noted: COS7 hTOR1A-WT lysate, 635 nm fluorescence, higher = more signal.
Assay [19] shares this target. As to the kind of experiment: small-molecule binders of mutant TOR1A in lysate, primary screen, cell lysate, small-molecule microarray, COS7 lysate, 635/667 nm fluorescence (AID 1150).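 Further: score pools 667 nm emission and signal to noise measuring lysate protein binding.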 To be noted: COS7 hTOR1A mutant lysate, 635 nm fluorescence, higher = more signal.
In assay [20] the test system is Sonic hedgehog protein (Shh). The assay can be described thus: small-molecule binders of Shh protein, primary screen, biochemical, small-molecule microarray, 635/667 nm fluorescence (AID 1151).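 Further: Shh protein binding to compounds spotted on small-molecule microarray slides; score combines spot fluorescence intensity with signal-to-noise across triplicate slides.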 Particulars: small-molecule microarray binding, 635 nm fluorescence; higher = more signal.

Calls of active or inactive are those of the source. Unless noted, how the calls were made is not given here.

Chain of Follistatin (Homo sapiens) (P19883 whole entry, looked up): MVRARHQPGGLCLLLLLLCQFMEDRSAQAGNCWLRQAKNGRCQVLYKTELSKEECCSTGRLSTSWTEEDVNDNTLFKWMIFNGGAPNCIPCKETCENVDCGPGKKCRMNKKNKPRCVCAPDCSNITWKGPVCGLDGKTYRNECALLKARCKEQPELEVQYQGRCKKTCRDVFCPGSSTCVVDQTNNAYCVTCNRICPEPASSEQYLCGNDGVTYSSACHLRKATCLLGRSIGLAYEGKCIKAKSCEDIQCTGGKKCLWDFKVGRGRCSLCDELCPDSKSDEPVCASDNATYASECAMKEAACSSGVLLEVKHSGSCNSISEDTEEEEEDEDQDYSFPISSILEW
Chain of Streptavidin (Streptomyces avidinii) (P22629 whole entry, looked up): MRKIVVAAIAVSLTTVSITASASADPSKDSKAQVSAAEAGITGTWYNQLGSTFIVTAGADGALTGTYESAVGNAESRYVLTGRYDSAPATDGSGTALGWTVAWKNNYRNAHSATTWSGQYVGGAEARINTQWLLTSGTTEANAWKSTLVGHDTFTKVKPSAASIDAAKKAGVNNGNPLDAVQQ
Chain of Focal adhesion kinase 1 (Homo sapiens) (Q05397 whole entry, looked up): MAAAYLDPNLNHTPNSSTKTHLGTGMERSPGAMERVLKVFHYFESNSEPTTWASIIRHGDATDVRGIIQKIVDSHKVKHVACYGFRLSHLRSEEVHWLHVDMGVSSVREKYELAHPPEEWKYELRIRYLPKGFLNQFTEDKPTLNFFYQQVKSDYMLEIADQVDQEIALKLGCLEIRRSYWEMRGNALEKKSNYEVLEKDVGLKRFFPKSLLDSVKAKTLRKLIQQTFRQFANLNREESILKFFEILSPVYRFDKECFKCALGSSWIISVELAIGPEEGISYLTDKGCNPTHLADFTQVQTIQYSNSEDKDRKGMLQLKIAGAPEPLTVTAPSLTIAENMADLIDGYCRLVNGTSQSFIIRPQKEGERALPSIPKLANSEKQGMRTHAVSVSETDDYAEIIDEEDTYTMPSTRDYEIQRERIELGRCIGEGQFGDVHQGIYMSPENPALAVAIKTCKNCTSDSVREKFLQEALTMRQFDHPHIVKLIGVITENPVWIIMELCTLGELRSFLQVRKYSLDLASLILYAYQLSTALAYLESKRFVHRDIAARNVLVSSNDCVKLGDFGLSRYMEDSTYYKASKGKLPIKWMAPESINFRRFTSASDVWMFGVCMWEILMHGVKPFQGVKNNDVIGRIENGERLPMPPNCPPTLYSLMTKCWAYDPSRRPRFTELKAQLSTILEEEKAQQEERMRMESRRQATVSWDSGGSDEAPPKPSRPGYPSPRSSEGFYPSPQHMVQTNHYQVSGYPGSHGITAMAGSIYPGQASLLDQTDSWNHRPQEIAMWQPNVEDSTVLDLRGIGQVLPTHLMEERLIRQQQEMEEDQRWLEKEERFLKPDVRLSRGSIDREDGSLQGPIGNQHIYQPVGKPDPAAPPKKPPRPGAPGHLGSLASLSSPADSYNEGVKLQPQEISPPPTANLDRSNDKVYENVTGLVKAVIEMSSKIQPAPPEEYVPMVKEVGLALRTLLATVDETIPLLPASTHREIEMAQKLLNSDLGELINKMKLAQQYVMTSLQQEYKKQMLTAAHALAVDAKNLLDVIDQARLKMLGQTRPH
Chain of Luciferin 4-monooxygenase (Photinus pyralis) (P08659 whole entry, looked up): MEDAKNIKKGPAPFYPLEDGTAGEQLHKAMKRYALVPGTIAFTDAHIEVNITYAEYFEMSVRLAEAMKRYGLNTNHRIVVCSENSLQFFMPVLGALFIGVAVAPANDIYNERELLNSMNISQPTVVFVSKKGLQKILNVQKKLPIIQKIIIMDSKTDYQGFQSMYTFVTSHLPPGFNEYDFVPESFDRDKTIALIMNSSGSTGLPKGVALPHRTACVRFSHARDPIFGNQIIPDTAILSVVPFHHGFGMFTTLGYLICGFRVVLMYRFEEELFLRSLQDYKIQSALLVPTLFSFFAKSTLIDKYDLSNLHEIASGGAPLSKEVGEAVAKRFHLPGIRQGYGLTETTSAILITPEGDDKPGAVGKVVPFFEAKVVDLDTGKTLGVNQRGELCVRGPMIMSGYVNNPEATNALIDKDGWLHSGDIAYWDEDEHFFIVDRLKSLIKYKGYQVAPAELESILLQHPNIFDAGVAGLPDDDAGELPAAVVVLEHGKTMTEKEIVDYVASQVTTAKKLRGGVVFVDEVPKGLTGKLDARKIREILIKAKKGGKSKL
Chain of Torsin-1A (Homo sapiens) (O14656 whole entry, looked up): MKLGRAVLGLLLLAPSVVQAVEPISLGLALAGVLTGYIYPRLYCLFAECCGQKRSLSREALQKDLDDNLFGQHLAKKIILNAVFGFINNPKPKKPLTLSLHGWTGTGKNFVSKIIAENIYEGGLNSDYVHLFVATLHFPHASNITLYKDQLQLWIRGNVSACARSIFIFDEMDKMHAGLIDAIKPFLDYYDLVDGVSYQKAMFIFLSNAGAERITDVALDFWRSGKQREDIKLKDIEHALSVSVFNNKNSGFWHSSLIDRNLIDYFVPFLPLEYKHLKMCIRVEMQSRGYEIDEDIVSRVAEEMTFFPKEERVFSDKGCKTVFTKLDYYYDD
Chain of Fibroblast growth factor 2 (Homo sapiens) (P09038 whole entry, looked up): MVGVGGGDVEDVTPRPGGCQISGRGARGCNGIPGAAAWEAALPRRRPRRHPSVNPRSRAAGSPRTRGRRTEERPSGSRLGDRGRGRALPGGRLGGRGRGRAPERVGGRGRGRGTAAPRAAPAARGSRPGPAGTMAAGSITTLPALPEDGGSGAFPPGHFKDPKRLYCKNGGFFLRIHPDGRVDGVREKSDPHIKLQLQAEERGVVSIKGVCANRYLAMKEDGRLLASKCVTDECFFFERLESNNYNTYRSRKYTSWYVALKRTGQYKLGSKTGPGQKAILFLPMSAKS

As for `C=CCC(OC(C)=O)[C@@H]1[C@@H](N(Cc2ccc(-c3ccccc3)cc2)C(=O)c2cccc3ccccc23)c2cc(OCCCO)ccc2N1C(=O)c1ccc2ccccc2c1` (stereo not given in full), the composite z-score in assay [1] is -0.173; in assay [2], 0.216; in [3] it was 0.529; in [4], 0.728; in assay [5], 0.424; in assay [6], -0.198. The composite z-score is 0.243 in assay [8]; 0.104 in assay [9]; 0.0959 in [11]; 0.144 in [16]; 0.0219 in assay [17]; -0.0928 in assay [18]. The composite z-score in assay [19] stood at 0.0249; in [20], 0.156. For the same compound, the z-score was 0.248 in [7]; 0.209 (inactive) in [10]; -1.61 (inactive) in [12]; 0.41 (inactive) in assay [13]; -0.155 (inactive) in [14]; 0.108 (inactive) in assay [15].
As for `CC(=O)NCCCC[C@@H]1NC(=O)[C@@H]2C[C@H](C(=O)NCCCCCC[N+](C)(C)C)[C@H](c3ccc(O)cc3)N2C1=O`, the composite z-score in assay [1] was 3.45; in [2] it was 0.377; in [3], -0.153; in assay [4] it was 0.333; in [5], 1.41; in assay [6], 1.56. The composite z-score in assay [8] was 0.907; in assay [9] it was 0.78; in assay [11], 0.0463; in assay [16] it was -0.314; in assay [17], -0.105; in [18], 0.0055. Moreover, the composite z-score in assay [19] was 0.885; in assay [20], 1.75. Besides, the z-score is -0.856 in [7]; 0.32 (inactive) in [10]; 0.159 (inactive) in assay [12]; 0.795 (inactive) in [13]; -0.675 (inactive) in assay [14]; -0.293 (inactive) in assay [15].
`CCCCC(=C=CC[C@@H](O)c1cccc(OCCO)c1)CCO`: the composite z-score is -0.378 in [1]; -0.437 in assay [2]; -0.0962 in [3]; 0.449 in assay [4]; 0.242 in assay [5]; 0.154 in [6]. In addition, the composite z-score was 0.448 in assay [8]; 0.771 in assay [9]; 0.0999 in assay [11]; 1.42 in assay [16]; -0.188 in assay [17]; -1.33 in [18]. Also, the composite z-score is -0.828 in [19] and 0.364 in [20]. Besides, the z-score in assay [7] was 0.613; in [10], -0.656 (inactive); in assay [12], -0.562 (inactive); in assay [13], -0.564 (inactive); in assay [14], 3.5 (inactive); in assay [15], -0.468 (inactive).
For the compound `COC(=O)[C@@]1(Cc2ccc(OC)cc2)[C@H]2c3cc(C(=O)N(C)C)n(Cc4ccsc4Br)c3C[C@H]2CN1C(=O)c1ccccc1`, the composite z-score in assay [1] is 1.74; in [2], 1.09; in [3] it was 0.957; in [4] it was 0.862; in [5], -0.244; in [6], -0.29. The composite z-score in [8] was -0.538; in assay [9] it was 0.669; in assay [11] it was 0.286; in assay [16], 0.705; in assay [17] it was 0.571; in [18] it was -0.0008. The composite z-score in assay [19] turned out to be 0.808; in assay [20], 0.105. The z-score is 0.292 in assay [7]; 1.05 (inactive) in assay [10]; -0.21 (inactive) in [12]; 0.00572 (inactive) in assay [13]; 0.597 (inactive) in assay [14]; 0.217 (inactive) in assay [15].
For the compound `CO[C@H]1O[C@H](CO)[C@@H](OC(=O)Nc2ccc(C(F)(F)F)cc2)[C@H](OC(=O)Nc2ccccc2-c2ccccc2)[C@H]1OC(=O)Nc1ccccc1-c1ccccc1`, the composite z-score is 1.7 in assay [1]; 1.26 in assay [2]; 0.735 in assay [3]; 1.04 in [4]; 1.27 in assay [5]; 0.686 in assay [6]. For the same compound, the composite z-score was found to be 0.617 in assay [8]; 0.662 in [9]; 0.856 in assay [11]; 0.967 in [16]; 0.0504 in [17]; 0.276 in [18]. Moreover, the composite z-score in assay [19] worked out at 0.263; in assay [20], 1.61. Further, the z-score in assay [7] is -0.132; in [10] it was -0.68 (inactive); in assay [12], -6.09 (inactive); in assay [13], 0.435 (inactive); in assay [14] it was 0.447 (inactive); in assay [15], -0.747 (inactive).

The values above are taken from PubChem BioAssay.
